# From the supplement of paper PMC8728848
# The sample as a whole holds a higher share of the strongest signals than the screen did.
# B1: S100A12 (Homo sapiens), P80511 (protein)
# chain: MTKLEEHLEGIVNIFHQYSVRKGHFDTLSKGELKQLLTKELANTIKNIKDKAVIDEIFQGLDANQDEQVDFQEFISLVAIALKAAHYHTHKE
# B2: Angptl4 (Homo sapiens), Q9BY76 (protein)
# chain: MSGAPTAGAALMLCAATAVLLSAQGGPVQSKSPRFASWDEMNVLAHGLLQLGQGLREHAERTRSQLSALERRLSACGSACQGTEGSTDLPLAPESRVDPEVLHSLQTQLKAQNSRIQQLFHKVAQQQRHLEKQHLRIQHLQSQFGLLDHKHLDHEVAKPARRKRLPEMAQPVDPAHNVSRLHRLPRDCQELFQVGERQSGLFEIQPQGSPPFLVNCKMTSDGGWTVIQRRHDGSVDFNRPWEAYKAGFGDPHGEFWLGLEKVHSITGDRNSRLAVQLRDWDGNAELLQFSVHLGGEDTAYSLQLTAPVAGQLGATTVPPSGLSVPFSTWDQDHDLRRDKNCAKSLSGGWWFGTCSHSNLNGQYFRSIPQQRQKLKKGIFWKTWRGRYYPLQATTMLIQPMAAEAAS
# Columns and labels:
# Test in all cases: glycan array binding signal (z-score within array); higher = stronger binding
# Conditions in all cases: glycan notation: IUPAC condensed, linker removed
# [1] = target: Fuc(a1-2)Gal(b1-3)GalNAc(b1-3)Gal
# Procedure, shortened: (§1)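 The binding signal is a Z-score computed within each array. Data were drawn from 3228 arrays in the Consortium for Functional Glycomics database, restricted to those with a known protein sequence. Scores were averaged over arrays of the same protein sequence at different concentrations or buffers, and over linkers, and negative values can be taken as non-binding.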
# [2] = target: Fuc(a1-2)Gal(b1-3)GalNAc(b1-4)[Neu5Ac(a2-3)]Gal(b1-4)Glc
# Procedure, shortened: as §1
# [3] = target: Fuc(a1-2)Gal(b1-4)GlcNAc
# Procedure, shortened: as §1
# [4] = target: Fuc(a1-2)[Gal(a1-3)]Gal
# Procedure, shortened: as §1
# [5] = target: Fuc(a1-2)[GalNAc(a1-3)]Gal(b1-4)[Fuc(a1-3)]GlcNAc
# Procedure, shortened: as §1
# [6] = target: Fuc(a1-2)[GalNAc(a1-4)]Gal(b1-4)GlcNAc
# Procedure, shortened: as §1
# [7] = target: Gal(a1-2)Gal
# Procedure, shortened: as §1
# [8] = target: Gal(b1-3)[Fuc(a1-4)]GlcNAc(b1-3)Gal(b1-4)[Fuc(a1-3)]GlcNAc
# Procedure, shortened: as §1
# [9] = target: Gal(b1-4)GlcNAc(b1-3)Gal(b1-4)GlcNAc(b1-3)Gal(b1-4)GlcNAc
# Procedure, shortened: as §1
# [10] = target: Gal(b1-4)GlcNAc(b1-6)Gal(b1-4)GlcNAc(b1-6)GalNAc
# Procedure, shortened: as §1
# [11] = target: Gal(b1-4)GlcNAc(b1-6)GalNAc
# Procedure, shortened: as §1
# [12] = target: Gal3S(b1-3)GalNAc
# Procedure, shortened: as §1
# [13] = target: Gal3S(b1-4)Glc6S
# Procedure, shortened: as §1
# [14] = target: Gal3S(b1-4)GlcNAc6S
# Procedure, shortened: as §1
# [15] = target: Gal3S6S(b1-4)GlcNAc6S
# Procedure, shortened: as §1
# [16] = target: Gal4S6S(b1-4)GlcNAc
# Procedure, shortened: as §1
# [17] = target: Gal6S(b1-4)Glc6S
# Procedure, shortened: as §1
# [18] = target: GlcA(b1-3)Gal
# Procedure, shortened: as §1
# [19] = target: GlcNAc(b1-2)Man(a1-3)[GlcNAc(b1-2)Man(a1-6)]Man(b1-4)GlcNAc(b1-4)GlcNAc
# Procedure, shortened: as §1
# [20] = target: GlcNAc(b1-4)GlcNAc(b1-4)GlcNAc(b1-4)GlcNAc(b1-4)GlcNAc(b1-4)GlcNAc
# Procedure, shortened: as §1
# [21] = target: GlcNAc(b1-6)GalNAc
# Procedure, shortened: as §1
# [22] = target: Man(a1-2)Man(a1-3)[Man(a1-6)]Man(a1-6)[Man(a1-2)Man(a1-3)]Man(b1-4)GlcNAc(b1-4)GlcNAc
# Procedure, shortened: as §1
# [23] = target: Neu5Ac(a2-3)Gal(b1-3)GalNAc(b1-3)Gal(b1-4)GlcNAc
# Procedure, shortened: as §1
# [24] = target: Neu5Ac(a2-3)Gal(b1-4)[Fuc(a1-3)]GlcNAc(b1-3)Gal
# Procedure, shortened: as §1
# [25] = target: Neu5Ac(a2-3)[Neu5Ac(a2-6)]GalNAc
# Procedure, shortened: as §1
# [26] = target: Neu5Gc(a2-6)GalNAc
# Procedure, shortened: as §1
# [27] = target: Fuc(a1-2)Gal(b1-4)GlcNAc(b1-3)Gal(b1-4)GlcNAc(b1-3)Gal(b1-4)GlcNAc
# Procedure, shortened: as §1
# [28] = target: Fuc(a1-2)Gal6S(b1-4)Glc
# Procedure, shortened: as §1
# [29] = target: Fuc(a1-2)[Gal(a1-3)]Gal(b1-4)GlcNAc
# Procedure, shortened: as §1
# [30] = target: Fuc(a1-3)GlcNAc
# Procedure, shortened: as §1
# [31] = target: Fuc(a1-3)[Gal(b1-4)]GlcNAc6S
# Procedure, shortened: as §1
# [32] = target: Gal(a1-3)Gal(b1-4)[Fuc(a1-3)]GlcNAc
# Procedure, shortened: as §1
# [33] = target: Gal(b1-3)Gal
# Procedure, shortened: as §1
# [34] = target: Gal(b1-3)[GlcNAc(b1-6)]GalNAc
# Procedure, shortened: as §1
# [35] = target: Gal(b1-4)GlcNAc(b1-3)Gal(b1-4)Glc
# Procedure, shortened: as §1
# [36] = target: Gal(b1-4)GlcNAc(b1-3)Gal(b1-4)[Fuc(a1-3)]GlcNAc(b1-3)Gal(b1-4)[Fuc(a1-3)]GlcNAc
# Procedure, shortened: as §1
# [37] = target: Gal(b1-4)GlcNAc(b1-3)[GlcNAc(b1-6)]Gal(b1-4)GlcNAc
# Procedure, shortened: as §1
# [38] = target: Gal3S(b1-4)Glc
# Procedure, shortened: as §1
# [39] = target: GalNAc(b1-3)Gal
# Procedure, shortened: as §1
# [40] = target: GalNAc(b1-4)GlcNAc
# Procedure, shortened: as §1
# [41] = target: Kdn(a2-3)Gal(b1-3)GlcNAc
# Procedure, shortened: as §1
# [42] = target: Man(a1-3)[Man(a1-6)]Man(a1-6)[Man(a1-2)Man(a1-3)]Man(b1-4)GlcNAc(b1-4)GlcNAc
# Procedure, shortened: as §1
# [43] = target: Neu5Ac(a2-3)Gal(b1-3)GlcNAc6S
# Procedure, shortened: as §1
# [44] = target: Neu5Ac(a2-3)Gal(b1-3)[Fuc(a1-4)]GlcNAc
# Procedure, shortened: as §1
# [45] = target: Neu5Ac(a2-3)Gal(b1-4)GlcNAc(b1-3)Gal(b1-3)GlcNAc
# Procedure, shortened: as §1
# [46] = target: Neu5Ac(a2-3)Gal6S(b1-4)[Fuc(a1-3)]GlcNAc
# Procedure, shortened: as §1
# [47] = target: Neu5Ac(a2-3)GalNAc
# Procedure, shortened: as §1
# [48] = target: Neu5Ac(a2-6)Gal(b1-4)GlcNAc(b1-2)Man(a1-6)[Gal(b1-4)GlcNAc(b1-2)Man(a1-3)]Man(b1-4)GlcNAc(b1-4)GlcNAc
# Procedure, shortened: as §1
# [49] = target: Neu5Ac(a2-6)Gal(b1-4)GlcNAc(b1-3)Gal(b1-4)[Fuc(a1-3)]GlcNAc(b1-3)Gal(b1-4)[Fuc(a1-3)]GlcNAc
# Procedure, shortened: as §1
# [50] = target: Neu5Ac(a2-8)Neu5Ac(a2-8)Neu5Ac
# Procedure, shortened: as §1
binder,measurement,setting,value
B1,glycan array binding signal (z-score),[1],1.87
same,glycan array binding signal (z-score),[2],-0.259
same,glycan array binding signal (z-score),[3],-0.748
same,glycan array binding signal (z-score),[4],-0.758
same,glycan array binding signal (z-score),[5],-0.154
same,glycan array binding signal (z-score),[6],-0.766
same,glycan array binding signal (z-score),[7],0.006
same,glycan array binding signal (z-score),[8],-0.056
same,glycan array binding signal (z-score),[9],-0.226
same,glycan array binding signal (z-score),[10],-0.768
same,glycan array binding signal (z-score),[11],-0.528
same,glycan array binding signal (z-score),[12],0.207
same,glycan array binding signal (z-score),[13],2.45
same,glycan array binding signal (z-score),[14],2.67
same,glycan array binding signal (z-score),[15],2.83
same,glycan array binding signal (z-score),[16],2.91
same,glycan array binding signal (z-score),[17],2.19
same,glycan array binding signal (z-score),[18],0.368
same,glycan array binding signal (z-score),[19],1.79
same,glycan array binding signal (z-score),[20],-0.158
same,glycan array binding signal (z-score),[21],-0.903
same,glycan array binding signal (z-score),[22],-0.256
same,glycan array binding signal (z-score),[23],-0.704
same,glycan array binding signal (z-score),[24],-0.943
same,glycan array binding signal (z-score),[25],0.727
same,glycan array binding signal (z-score),[26],-0.009
B2,glycan array binding signal (z-score),[1],5.26
same,glycan array binding signal (z-score),[27],0.616
same,glycan array binding signal (z-score),[28],-0.253
same,glycan array binding signal (z-score),[29],0.087
same,glycan array binding signal (z-score),[30],-0.446
same,glycan array binding signal (z-score),[31],-0.527
same,glycan array binding signal (z-score),[32],-0.522
same,glycan array binding signal (z-score),[33],0.531
same,glycan array binding signal (z-score),[8],-0.192
same,glycan array binding signal (z-score),[34],-0.215
same,glycan array binding signal (z-score),[35],-0.407
same,glycan array binding signal (z-score),[36],3.98
same,glycan array binding signal (z-score),[37],-0.27
same,glycan array binding signal (z-score),[38],-0.052
same,glycan array binding signal (z-score),[39],-0.523
same,glycan array binding signal (z-score),[40],-0.398
same,glycan array binding signal (z-score),[41],0.691
same,glycan array binding signal (z-score),[42],5.32
same,glycan array binding signal (z-score),[43],7.07
same,glycan array binding signal (z-score),[44],-0.272
same,glycan array binding signal (z-score),[45],-0.262
same,glycan array binding signal (z-score),[46],-0.53
same,glycan array binding signal (z-score),[47],-0.954
same,glycan array binding signal (z-score),[48],4.1
same,glycan array binding signal (z-score),[49],0.162
same,glycan array binding signal (z-score),[50],-0.016
